Assay outcomes as filed in PubChem.
LDHA block: LDHA (human) enzyme inhibition. hit rate 0.15% among 480,000. activity change, % (values are at about 110 or 230 µM). P00338. purified LDHA, NADH/diaphorase-resazurin fluorescence; active compounds read low; in the data active = activity change below about -30%; inconclusive = mostly about -25% to -30%;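 note: plate controls were DMSO wells for no effect and wells without enzyme for full effect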
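Human LDH5 (2 nM) was incubated with 0.06 mM NADH and 0.2 mM pyruvate for 5 min at room temperature in Tris pH 7.4. Remaining NADH was coupled through diaphorase/resazurin, and resorufin fluorescence was read at 0 and 20 min.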
DT40 TDP1 no CPT: qHTS for Inhibitors of human tyrosyl-DNA phosphodiesterase 1 (TDP1): qHTS in cells in absence of CPT; hit rate 15% among 420,000; Potency, µM (doses to about 46.2 µM), for inactives: at the highest dose activity change, negative = growth inhibition, most hits filed as inhibitors; AID 686978, 2013; DT40 Tdp1-/- hTDP1 cells, no CPT, ATP luminescence, 48 h; note: potency is the fitted concentration of half-maximal effect; nearly all actives have a fitted effect of over 55% in size
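DT40 Tdp1-/-;hTDP1 cells, no CPT (DMSO vehicle only), 400 cells/well; compounds pin-transferred; ≥48 hr, 37 °C; CellTiter-Glo 30 min RT dark, luminescence read.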
IL1B secr inh: inhibitors of inflammasome signaling (IL-1 beta secretion). AID 743279. THP-1 LPS/ATP IL-1B secretion, AlphaLISA, 16 h; active compounds read low. activity change, % at 57.5 µM. hit rate 4.7% among 360,000; in the data active = activity change below about -50%; inconclusive = mostly about -30% to -49%
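THP-1 cells pretreated 1 hr with compounds (up to 57.5 uM final), then stimulated with LPS (250 ng/mL final) plus ATP (1.25 mM final); secreted IL-1B measured by AlphaLISA after 16 hr, decreased signal indicating inhibition.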
TDP1 cell CPT: DT40-hTDP1 cell growth loss with CPT; hit rate 12% among 420,000; Potency, µM (titrated, usually from 46.2 µM), inactives show at the highest dose activity change, negative = growth inhibition, usual class: inhibitors; chicken DT40 Tdp1-/-;hTDP1 cells + 20 nM CPT, ATP luminescence, 48 h; note: potency is the fitted concentration of half-maximal effect; nearly all actives have a fitted effect of over 55% in size
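Chicken DT40 Tdp1-/- cells complemented with human TDP1, 400 cells/well, exposed to compounds plus 20 nM camptothecin for at least 48 h at 37 C; viability read as ATP content by CellTiter-Glo luminescence.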
Gal4-VP16 FLuc: Gal4-VP16 reporter inhibition counter-screen; Drosophila S2 Gal4-VP16 UAS-luciferase, luminescence, 20 h; Potency, µM (highest dose often 53.6 µM), for the others: at the top dose activity, negative = inhibition, usual class: inhibitors; hit rate 3.5% among 310,000;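 note: Gal4-VP16 expression switched on by copper sulfate through the metallothionein promoter; potency is the fitted concentration of half-maximal effect; nearly all actives have a fitted effect of over 50% in size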
RORgamma inh: inhibitors of mouse ROR gamma transcriptional activity. Drosophila S2 Gal4-RORgamma UAS-luciferase reporter, 20 h. AID 2551. Potency, µM (top dose mostly 53.6 µM), inactives show at the highest dose activity change, negative = inhibition, actives largely listed as inhibitors. hit rate 5.4% among 310,000; note: potency is the fitted concentration of half-maximal effect; nearly all actives have a fitted effect of over 60% in size
Target sequence (P51450 whole entry, looked up, the tested form may be a part): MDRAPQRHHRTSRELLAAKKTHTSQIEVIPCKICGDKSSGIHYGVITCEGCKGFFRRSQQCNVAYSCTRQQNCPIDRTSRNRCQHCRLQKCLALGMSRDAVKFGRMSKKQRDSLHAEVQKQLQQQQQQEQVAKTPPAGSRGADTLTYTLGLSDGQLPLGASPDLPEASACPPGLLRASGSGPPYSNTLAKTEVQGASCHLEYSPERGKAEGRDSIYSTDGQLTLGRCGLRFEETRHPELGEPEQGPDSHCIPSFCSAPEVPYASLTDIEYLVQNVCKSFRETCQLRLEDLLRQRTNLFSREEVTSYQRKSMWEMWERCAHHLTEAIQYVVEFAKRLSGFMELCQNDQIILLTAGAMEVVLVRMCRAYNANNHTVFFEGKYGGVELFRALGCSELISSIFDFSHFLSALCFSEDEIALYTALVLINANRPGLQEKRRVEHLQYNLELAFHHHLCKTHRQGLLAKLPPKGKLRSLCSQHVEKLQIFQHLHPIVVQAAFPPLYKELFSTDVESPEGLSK
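A Gal4/UAS one-hybrid system in insect cells: metallothionein-promoter Gal4–ROR gamma fusion plus Photinus luciferase reporter. Copper sulfate 700 uM final, 20 hr ambient incubation, luminescent detection after 10 min with reagent.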
* marks the source's active call; other numbers are inactive results; ? = inconclusive; . = no result given; ! = repeats disagree; [ ] = remark or other dose. A selection: hits, their analogues and other compounds. The true share with any hit is near 18%. Unless noted, calls come from the whole dose curve; as a rule, active = well fitted curve in the direction sought with a large enough effect; inconclusive = small, poorly fitted or top-dose-only effect, or another doubt; inactive = no such curve, though single readings can be large; an effect the other way counts as inactive or inconclusive. Unless noted, % is set by controls: 0 for no effect and ±100 for the full control effect.

SMILES	LDHA block	DT40 TDP1 no CPT	IL1B secr inh	TDP1 cell CPT	Gal4-VP16 FLuc	RORgamma inh
COC(=O)N1CCC[C@@]2(CCN(c3ccncc3)C2)C1	.	-21%	.	-22%	8%	-8%
CCNC(=S)NNC(=S)NCc1ccccc1	-6	?	-5	?	?	7.1µM*
CC1=C(C(=O)OC2CCCCCC2)C(c2ccc(Cl)cc2Cl)CC(=O)N1 (stereo not given)	-3	16µM*	.	15µM*	.	.
O=C(NCc1coc(-c2cccs2)n1)c1ccc(OC(F)F)cc1	19	.	.	.	.	.
CN(C(=O)c1cccc(NC(=O)C2CCN(C(=O)OC(C)(C)C)CC2)c1)C1CCCCC1	1	13µM*	3	21µM*	.	.
C[C@@H]1CN([C@H](C)CO)C(=O)c2c(c3ccccc3n2C)-c2ccccc2CO[C@H]1CN(C)Cc1cccc(C(=O)O)c1	-1	-16%	-13	-20%	.	.
CCC(CC)C(=O)N(C)c1c(C)nc2c(OCc3ccccc3C(=O)OC)cccn12	-2	16µM*	21	?	.	.
Cc1ccn(C(=O)C2CCN(C(=O)c3ccc(F)cc3)CC2)c(=NC2CCCCC2)c1	-8	.	.	.	.	.
c1ccn2cc(-c3ccc4c(c3)OCO4)cc2c1	6	?	0	16µM*	-20%	-25%
Fc1ccc(NC(=S)NCCSc2ccc(Cl)cc2)cc1	4	.	.	.	.	.
C=Cc1ccc(Cn2c(C(=O)O)c(CNCc3cc(Br)ccc3OC)c3ccc(C)cc32)cc1	4	?	.	-5%	.	.
Cc1ccc(-n2ncc(C(=O)N3CCCC3)c2-n2cccc2)cc1	-1	.	.	.	.	.
COc1ccc(NC(=O)C[C@H]2C(=O)N(c3ccc(Br)cc3)C[C@@H]2c2ccc(OC)cc2)cc1	-2	21µM*	-27	?	.	.
CC(C)CNC(=O)C(=O)NC1CC(C)(C)NC(C)(C)C1	12	.	.	.	.	.
Nc1ccc2c(c1)OCCOCCOCCOCCOCCO2	9	0%	23	-4%	-11%	-5%
COCCNCCCOc1ccc(Cl)cc1Br	-18	16µM*	?	?	-11%	1%
CC(C)c1ccc(N(C(=O)c2snc(C(N)=O)c2N)C(C(=O)NC2CCCC2)c2ccncc2)cc1 (stereo not given)	-1	23µM*	41	18µM*	-22%	32%
N#C/C(=C\c1c(Cl)cccc1Cl)c1nc2ccccc2o1	0	0%	?	-18%	-28%	?
O=C(Nc1ccccc1C(=O)Nc1ccccc1C(=O)NCc1ccco1)c1ccco1	3	?	-2	16µM*	23%	-27%
Cc1cc(C)c(Cn2c(C)c(CNCCCc3ccccc3)c(C(=O)O)c2C)c(C)c1	4	23µM*	.	?	.	.
C=CCOc1ccc2c(c1)C(=NO)c1cc(OCC=C)ccc1-2	2	23µM*	?	?	-8%	-8%
O=C(CCNS(=O)(=O)c1ccc2c(c1)CCN2C(=O)C1CC1)Nc1cccc(C(F)(F)F)c1	14	.	.	.	.	.
COc1ccc(N2CCN(C(CNC(=O)C(=O)NCCCO)c3ccco3)CC2)cc1 (stereo not given)	3	-6%	-2	1%	-4%	-4%
O=C(CSc1nc2ccccc2o1)NC(=O)NC1CCCC1	-3	.	.	.	.	.
CCn1c(C2CC(=O)N(c3ccc(C)c(C)c3)C2)nc2ccccc21 (stereo not given)	-4	18µM*	-16	?	6%	-10%
SMILES	LDHA block	DT40 TDP1 no CPT	IL1B secr inh	TDP1 cell CPT	Gal4-VP16 FLuc	RORgamma inh
COC(=O)c1ccc(NC(=O)CSc2nnc3c4ccccc4n(C(C)C)c3n2)cc1	1	.	.	.	.	.
COc1cccc(N2CCN(C(=O)c3cc4c(=O)n(Cc5cccs5)ccc4nc3C)CC2)c1	5	?	.	23µM*	.	.
COCCn1c(-c2ccco2)nc2nc3ccccc3nc21	-4	-27%	-5	-27%	28%	13%
FC(F)(F)c1cccc(N/N=C/c2ccccc2Br)c1	-4	.	.	.	.	.
O=C(COc1ccccc1CNCc1ccccc1)Nc1ccccc1	-6	18µM*	-21	?	7%	?
Cc1cc(C)c(C=Nc2cccc([N+](=O)[O-])c2C)c(C)c1	7	.	.	.	.	.
C(=C\c1cccc2ccccc12)/c1nnc(-c2cccs2)o1	-10	?	0	29µM*	-2%	0%
C#CCOc1c(Br)cc(C2C(C(=O)OC)=C(C)NC3=C2C(=O)c2ccccc23)cc1OCC (stereo not given)	-7	5.8µM*	.	?	.	.
Cc1nc(-c2ccccn2)nc(SCC(=O)c2ccccc2)c1Cl	-8	?	.	?	11µM*	4µM*
O=C(/C=C/Nc1ccc(Br)cc1F)c1ccco1	-4	?	-9	-4%	7.9µM*	7.1µM*
O=C(CN1CCN(Cc2cccc3cccnc23)CC1)NC1CC1	-4	.	.	.	.	.
CCOCCCNS(=O)(=O)c1ccc(NC(=O)CN2C(=O)c3ccccc3C2=O)cc1	-4	5%	-19	-3%	6%	-8%
O=C(NNC(=O)c1ncc(Cl)c(Cl)c1Cl)c1ccc(F)cc1	-1	?	21	?	5µM*	7.1µM*
CCOc1ccc(C(C)NC(=O)CC2Sc3ccccc3NC2=O)cc1OCC (stereo not given)	7	.	.	.	.	.
NC(=S)NN=C1C=CCCC1	-10	4.6µM*	14	2.9µM*	.	.
